# TEAD-YAP block: TEAD-YAP interaction inhibition | AID 1259422 | inhibition, % at 9.12 µM | 640,000 tested, 1.4% active | HEK-TIYL cells, TEAD-Gal4/YAP UAS-luciferase luminescence; in the data active = inhibition above about 32%;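 also: 0% = median of test compound wells and 100% = reference inhibitor wells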
# MITF inh: human MITF inhibition, primary screen; O75030; AlphaScreen MITF homodimerization, bead proximity signal; inhibition, % at 2.6 µM; 650,000 tested, 0.91% active; in the data active = inhibition above about 50%;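 also: 0% = vehicle wells with protein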
# FBW7 activator: activators of human E3 ligase FBW7; Q969H0; AlphaScreen FBW7–phospho-cyclin E peptide binding, activator screen; normalized activity (activation), % at 26.1 µM; 650,000 tested, 0.13% active; AID 1259310; in the data active = normalized activity above about 1.9%;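 also: purified mutant Fbw7 with reduced substrate affinity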
# GPR151 ag: human GPR151 activation | 650,000 tested, 1% active | AID 1508602 | activation, % at 11.2 µM | Q8TDV0 | PathHunter beta-arrestin GPR151 cells, luminescence; in the data active = activation above about 4.9%;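 also: 0% = median of compound wells and 100% = cells with positive control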
# Target sequence (Q8TDV0 whole entry, looked up): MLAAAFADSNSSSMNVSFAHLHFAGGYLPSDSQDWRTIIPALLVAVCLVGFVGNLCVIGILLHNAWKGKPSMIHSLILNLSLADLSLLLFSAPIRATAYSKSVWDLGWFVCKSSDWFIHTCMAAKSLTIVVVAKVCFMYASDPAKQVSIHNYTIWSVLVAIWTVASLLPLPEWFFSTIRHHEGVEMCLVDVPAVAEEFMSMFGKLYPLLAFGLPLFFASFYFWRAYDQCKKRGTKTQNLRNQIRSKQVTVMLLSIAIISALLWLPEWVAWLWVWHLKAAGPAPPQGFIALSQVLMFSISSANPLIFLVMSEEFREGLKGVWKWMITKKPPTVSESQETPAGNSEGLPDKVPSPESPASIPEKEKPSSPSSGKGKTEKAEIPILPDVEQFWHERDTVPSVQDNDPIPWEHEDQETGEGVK
# GPR151 conf act: confirmation of human GPR151 activators; activation, % at 11.2 µM; GPR151 PathHunter beta-arrestin cells, luminescence, 90 min; % of EA-reagent control over plate median; 6,700 tested, under 10 active; AID 1508609; shares compounds with GPR151 ag;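 active = mean percent activation across replicates above the confirmation screen cutoff of 4.91%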
# GPR119 counter: GPR119 activation, counter-screen for GPR151 activators | 6,700 tested, 0.3% active | GPR119 PathHunter beta-arrestin cells, luminescence, 90 min; 0 = compound-well median, 100 = enzyme-acceptor control | activation, % at 11.2 µM | AID 1508611 | shares compounds with GPR151 ag;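 active = mean percent activation in the counterscreen above 29.09%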;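 also: counterscreen on off-target GPR119 to flag nonselective hits from the GPR151 activator screen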
# Numbers without * were called inactive; / = no result given. Rows were chosen to be rich in hits. Some 3.4% of all compounds tested hit in one or more screens of this group.
SMILES,TEAD-YAP block,MITF inh,FBW7 activator,GPR151 ag,GPR151 conf act,GPR119 counter
CCN(CC)Cc1cc(CN[C@H]2C[C@H]3C(=O)N[C@@H](Cc4c[nH]c5ccccc45)C(=O)N3C2)ccc1OC,7,-2,0,0,/,/
CC(C)CC(=O)N1CCC(n2nnc3ccccc3c2=O)CC1,0,27,1,6.0*,1,5
CCOc1cccc2cc(-c3cn4cc(C)ccc4n3)c(=O)oc12,-36,9,0,11*,-1,-17
Cc1cc(NC(=O)Cc2ccc(-c3ccccc3)cc2)ccc1N1CCCC1=O,11,8,0,2,/,/
COc1ccc(Br)cc1/C=N/NC(=O)CSc1ccccn1,1,10,1,7.0*,0,-13
COc1ccc(N2CCN(C3CCCN(Cc4ccncc4)C3)CC2)cc1 (centres undefined),0,0,0,0,/,/
COc1cc(CN2CCNC(=O)C2CC(=O)N2CCSCC2)cc(OC)c1 (centres undefined),5,-3,0,0,/,/
COc1ccc(-c2ccc(C(=O)NCc3ccco3)c(N(C)C)n2)cc1,-5,-11,0,-1,/,/
Cc1cccc2c1[nH]c1nc(N/N=C\c3ccccc3O)nnc12,-5,12,0,5.0*,1,3
c1ccc(CNc2nc(Nc3ccc(-n4ccnc4)cc3)nc3c2ncn3-c2ccsc2)cc1,2,9,0,5,/,/
Cc1ccccc1-n1c(=S)sc2c(=O)n(-c3ccccc3F)c(SCC#N)nc21,-10,29,0,0,/,/
CC(C)(C)c1csc2ncc(C(=O)NCc3cccs3)c(=O)n12,-1,1,0,5.2*,0,-1
CN(CCc1ccccn1)Cc1cc2c(cc1[N+](=O)[O-])OCO2,-9,8,0,1,/,/
COCCNC(=O)c1nn(C)c2c1CSc1ccccc1-2,-31,2,0,6.7*,-1,-9
CCn1c(=O)c2ccccc2n2c(SCC(N)=O)nnc12,-2,0,0,6.3*,0,5
Cc1ccc(NC(=O)/C(=C/c2cccc([N+](=O)[O-])c2)NC(=O)c2cccs2)c(Br)c1,4,16,0,6.9*,5.5*,-4
CCN1C(=O)CC(N2CCC(C(=O)N3CCOCC3)CC2)C1=O (centres undefined),1,-4,0,15*,1,14
CCCCNc1nc2ccccc2c2nc(-c3cccnc3)nn12,4,6,0,1,/,/
CNC(=O)c1c(NC(=O)COc2cccc(C)c2C)sc2c1CCCC2,-7,0,0,5.2*,0,1
C=CSc1sc(Cl)c(N2CCC3(CC2)OCCO3)c1[N+](=O)[O-],-3,2,0,5.2*,0,-2
COCCCN1C(=O)/C(=C/c2ccc(C)cc2)SC1=S,6,10,1,0,/,/
Cc1ccc(N2CCN(Cc3c(C)n(C)n(-c4ccccc4)c3=O)CC2)cc1,8,3,0,1,/,/
Nc1ncnc(N/N=C/c2ccccc2)c1[N+](=O)[O-],6,9,0,1,/,/
Cc1cccc(-n2nc3c(c2NC(=O)c2ccccc2Cl)CSC3)c1C,4,-9,0,3,/,/
COc1ccc(C(Nc2cccc(C)n2)c2ccc3cccnc3c2O)cc1 (centres undefined),88*,22,0,6.7*,0,-1
SMILES,TEAD-YAP block,MITF inh,FBW7 activator,GPR151 ag,GPR151 conf act,GPR119 counter
O=C(O)c1ccc(N2CCN(c3ccccn3)CC2)c([N+](=O)[O-])c1,3,2,0,0,/,/
CC(C)=CC(=O)N1CCC(Oc2ccc(C(=O)NCCc3ccccc3)cc2)CC1,-7,2,0,-1,/,/
CN(C)c1ccc(/C=C2\N=C(c3ccccc3[N+](=O)[O-])OC2=O)cc1,0,-5,0,1,/,/
COc1ccc(CN2CCN(c3ccccc3)CC2)c(OC)c1OC,-7,27,0,0,/,/
CC1CN(C2CC(=O)N(c3ccc(N4C(=O)CC(N5CC(C)OC(C)C5)C4=O)cc3)C2=O)CC(C)O1 (centres undefined),-7,11,1,-1,/,/
Cc1ccc(-n2c3c(cc(C(=O)Nc4ccc5c(c4)OCCO5)c2=O)C(=O)CCC3)cc1,16,10,0,5.0*,0,1
Cc1cc(C(=O)Nc2cc(Cl)ccc2O)on1,-29,6,0,10*,0,12
COc1ccc(-c2nc3cc(N)ccc3o2)cc1,31,-3,0,-6,/,/
CCOCCOC(=O)C1=C(C)NC2=C(C(=O)CC(c3ccc(Cl)cc3)C2)C1c1ccc(Cl)cc1 (centres undefined),17,-1,0,7.4*,-1,-4
c1ccc(COc2ccc(OCCCCn3cncn3)cc2)cc1,-12,7,0,-2,/,/
CCCN(CCC)Cc1c(C(=O)O)nnn1-c1nonc1N,0,8,0,6.0*,-1,-4
CCOc1ccc(NC(=O)CC2S/C(=N\N=C(/C)c3ccc(Cl)cc3)NC2=O)cc1 (centres undefined),4,5,0,6.7*,0,-9
O=C(CSc1ccc([N+](=O)[O-])cc1)Nc1ccc(-c2nnc3n2CCCCC3)cc1,-2,0,0,1,/,/
Nn1c(SCC(=O)Nc2ccc(OCc3ccccc3)cc2)nnc1-c1ccco1,0,6,0,5.0*,-1,-2
CC(=O)CC/C=C(\C)CCC=C(C)C,4,5,0,6.1*,-1,-3
O=C(COc1ccccc1CO)Nc1ccc(Cl)c(Cl)c1,-21,16,0,-1,/,/
COc1ccc(C2=NN(CCC(=O)NCc3ccccc3OC)C(=O)CC2)cc1,11,5,0,-1,/,/
C=CCc1cc(/C=C2/C(=O)NC(=O)N(c3ccc(OCC)cc3)C2=O)ccc1O,8,16,0,9.3*,1,-2
CCn1c(SCC(=O)c2ccccc2)nnc1-c1ccccn1,-58,6,-1,0,/,/
CN1CCCC(OC(=O)c2cc(Br)ccc2Cl)C1 (centres undefined),0,25,0,6.2*,-1,-1
CC(=O)Oc1cc(C(=O)Nc2ccc(F)cc2)cc(C(=O)Nc2ccc(F)cc2)c1,18,15,0,0,/,/
Cc1cc(/C=N/n2cnnc2)c(C)n1-c1ccc(Cl)cc1,-2,10,0,-1,/,/
O=C(Nc1ccc(Cl)c(-c2nc3cc(Cl)ccc3o2)c1)c1ccc([N+](=O)[O-])o1,11,13,0,7.0*,1,9
Cc1ccccc1OCC(=O)NN1CC(O)=C(c2nc(-c3ccc(F)cc3)cs2)C1=N,7,0,0,5.6*,1,0
CCOC(=O)c1c(NC(=O)CCSc2nnc3ccccn23)sc2c1CCCC2,0,10,0,1,/,/
CN(C)CCOc1cc(-c2ccnc(N)n2)ccc1NC(=O)[C@H]1Cc2cc(F)ccc2CN1,-1,12,0,0,/,/
COc1ccc(N2CCN(C(=O)CN3CCN(c4cc(Cl)ccc4C)CC3)CC2)cc1,-3,-1,0,7.2*,0,6
